From PubChem BioAssay (NCATS)
Records with an inconclusive call do not appear. Active and inactive are the calls of the source. Calls follow the shape of the dose curve; as a rule, active = well fitted curve in the direction sought with a large enough effect; inconclusive = small, poorly fitted or top-dose-only effect, or another doubt; inactive = no such curve, though single readings can be large; an effect the other way counts as inactive or inconclusive.

Experiments:
[1] = target: Voltage-gated inwardly rectifying potassium channel KCNH2 (Homo sapiens) (UniProt Q12809); assay: qHTS Assay for Small Molecule Inhibitors of the Human hERG Channel Activity (AID 588834); settings: U2OS BacMam hERG, FluxOR thallium flux fluorescence; series mostly up to 46.1 µM;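 also: top concentration of the series differs between compounds; lower thallium flux fluorescence means stronger hERG block; nearly all actives have a fitted effect of over 50% in size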
Chain of Voltage-gated inwardly rectifying potassium channel KCNH2 (Homo sapiens) (Q12809 whole entry, looked up): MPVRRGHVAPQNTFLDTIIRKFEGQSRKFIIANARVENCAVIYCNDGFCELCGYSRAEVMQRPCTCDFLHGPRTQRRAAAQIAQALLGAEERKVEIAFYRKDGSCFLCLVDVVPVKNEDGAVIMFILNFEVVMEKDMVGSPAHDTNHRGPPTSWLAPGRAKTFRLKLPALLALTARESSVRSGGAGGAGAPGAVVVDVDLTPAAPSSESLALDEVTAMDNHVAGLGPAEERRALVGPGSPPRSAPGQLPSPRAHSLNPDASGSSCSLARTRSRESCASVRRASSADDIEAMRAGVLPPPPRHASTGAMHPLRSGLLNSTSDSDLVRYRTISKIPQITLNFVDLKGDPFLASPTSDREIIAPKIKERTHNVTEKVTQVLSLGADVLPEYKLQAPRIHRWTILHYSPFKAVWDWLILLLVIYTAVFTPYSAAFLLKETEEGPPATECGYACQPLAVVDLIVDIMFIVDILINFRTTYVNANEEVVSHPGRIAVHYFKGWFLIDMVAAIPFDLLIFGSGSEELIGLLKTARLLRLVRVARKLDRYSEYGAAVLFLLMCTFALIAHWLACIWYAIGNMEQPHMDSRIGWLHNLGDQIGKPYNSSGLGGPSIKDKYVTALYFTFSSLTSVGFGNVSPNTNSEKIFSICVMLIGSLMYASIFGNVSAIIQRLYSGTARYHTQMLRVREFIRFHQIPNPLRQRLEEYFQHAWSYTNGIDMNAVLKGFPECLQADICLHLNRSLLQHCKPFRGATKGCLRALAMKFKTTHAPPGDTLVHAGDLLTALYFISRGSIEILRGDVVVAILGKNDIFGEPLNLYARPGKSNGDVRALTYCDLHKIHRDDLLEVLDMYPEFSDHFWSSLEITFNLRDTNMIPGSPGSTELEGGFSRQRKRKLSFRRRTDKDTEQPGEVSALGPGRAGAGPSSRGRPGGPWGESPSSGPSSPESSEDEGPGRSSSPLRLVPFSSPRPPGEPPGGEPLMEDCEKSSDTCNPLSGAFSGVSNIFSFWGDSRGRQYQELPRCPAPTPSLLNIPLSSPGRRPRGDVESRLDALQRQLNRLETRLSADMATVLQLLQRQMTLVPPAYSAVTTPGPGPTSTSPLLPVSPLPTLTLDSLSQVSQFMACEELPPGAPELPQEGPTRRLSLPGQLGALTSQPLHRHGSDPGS
In short: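 Thallium serves as surrogate for K+ influx through BacMam-delivered hERG in U2OS cells. Compounds are added for about 10 minutes after dye loading; stimulation buffer then starts flux, monitored kinetically on FDSS.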

[2] = target: Glutaminase kidney isoform, mitochondrial (Homo sapiens) (UniProt O94925); assay: qHTS for Inhibitors of Glutaminase (GLS): LOPAC Validation (AID 624146); settings: glutaminase enzyme activity inhibition; series mostly up to 46.1 µM;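 also: glutamate product detected by oxidase and peroxidase coupled Amplex red fluorescence gain; nearly all actives have a fitted effect of over 60% in size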
Chain of Glutaminase kidney isoform, mitochondrial (Homo sapiens) (O94925 whole entry, looked up, canonical isoform): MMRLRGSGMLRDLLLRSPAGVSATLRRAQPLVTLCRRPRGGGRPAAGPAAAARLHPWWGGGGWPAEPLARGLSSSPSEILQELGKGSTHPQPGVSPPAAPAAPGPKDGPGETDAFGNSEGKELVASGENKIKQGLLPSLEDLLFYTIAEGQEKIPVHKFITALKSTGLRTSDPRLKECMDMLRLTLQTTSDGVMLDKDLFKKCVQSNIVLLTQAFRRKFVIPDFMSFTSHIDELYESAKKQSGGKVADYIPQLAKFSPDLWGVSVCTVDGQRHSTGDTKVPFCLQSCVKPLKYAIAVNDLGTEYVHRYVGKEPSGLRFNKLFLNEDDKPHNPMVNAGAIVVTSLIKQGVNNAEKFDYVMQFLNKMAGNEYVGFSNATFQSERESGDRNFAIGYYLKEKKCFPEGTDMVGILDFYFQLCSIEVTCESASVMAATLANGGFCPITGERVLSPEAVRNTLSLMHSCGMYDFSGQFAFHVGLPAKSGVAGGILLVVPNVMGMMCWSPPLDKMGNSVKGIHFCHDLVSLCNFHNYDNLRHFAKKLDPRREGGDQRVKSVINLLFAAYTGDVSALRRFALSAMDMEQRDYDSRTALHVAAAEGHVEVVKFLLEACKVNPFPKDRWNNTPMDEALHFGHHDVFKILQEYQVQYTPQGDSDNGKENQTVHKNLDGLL
In short: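 Human kidney-isoform GLS in 45 mM KH2PO4 pH 8.2, 0.02% Tween-20, with compound, started with 1mM L-Glutamine (added stock). Glutamate oxidase/HRP/Amplex red coupled fluorescence read at start and after 30 min at RT.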

[3] = qHTS of Trypanosoma Brucei Inhibitors: LOPAC Validation (AID 624147); settings: purified enzyme assay, luminescence, 45 min; series mostly up to 57.5 µM
In short: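 Readout: single end-point luminescence (Kinase-Glo Plus, 10 min). Reaction conditions were TbPYK/substrate plus 130 uM ADP, 45 min at RT, pH 7.2 TEA buffer. No-enzyme wells served as controls, and data were normalized before concentration-response fitting.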

[4] = target: Glucagon-like peptide 1 receptor (Homo sapiens) (UniProt P43220); assay: qHTS of GLP-1 Receptor Agonists: LOPAC Validation (AID 624148); settings: GLP-1R agonist cell assay; series mostly up to 46.1 µM;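 also: higher luminescence signal means agonism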
Chain of Glucagon-like peptide 1 receptor (Homo sapiens) (P43220 whole entry, looked up): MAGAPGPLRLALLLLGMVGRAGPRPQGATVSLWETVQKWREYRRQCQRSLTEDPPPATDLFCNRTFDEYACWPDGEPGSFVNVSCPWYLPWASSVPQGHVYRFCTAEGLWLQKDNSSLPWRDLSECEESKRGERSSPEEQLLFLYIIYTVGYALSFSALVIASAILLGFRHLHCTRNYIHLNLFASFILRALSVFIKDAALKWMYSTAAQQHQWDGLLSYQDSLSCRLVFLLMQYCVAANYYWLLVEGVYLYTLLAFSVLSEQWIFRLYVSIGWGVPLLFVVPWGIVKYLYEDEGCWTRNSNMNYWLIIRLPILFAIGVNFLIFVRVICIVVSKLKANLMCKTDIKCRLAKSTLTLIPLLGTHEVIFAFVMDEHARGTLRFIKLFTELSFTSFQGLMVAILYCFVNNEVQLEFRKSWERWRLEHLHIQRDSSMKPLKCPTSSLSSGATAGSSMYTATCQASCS
In short: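 HEK293 cells stably co-expressing GLP-1R and a cAMP-responsive luciferase reporter, plated 12 hours before compound, then incubated 4-6 hr at 37 deg C. Luminescence read 12 min after detection reagent.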

[5] = qHTS of Nrf2 Activators: LOPAC Validation (AID 624149); settings: Nrf2/ARE reporter cell assay; series mostly up to 46.1 µM
In short: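 Cells (AREc32_Fluc) are plated at 1000 per well in OPTI-MEM containing 5% FBS and left overnight. Compounds are pinned in and incubated 24 hr at 37 deg C, and firefly luciferase is detected with Steady-Glo.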

[6] = HTS Assay for Allosteric Antagonists of the Human D2 Dopamine Receptor: Hit Validation in HTRF (AID 624455); settings: Cells stably expressing D1 dopamine receptor, inhibition mode; series mostly up to 46.1 µM;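 also: stable D1 dopamine receptor cell line scored for blocking the D1 response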
In short: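 Inhibition of the D1-mediated response is measured by HTRF in cells that stably express the D1 dopamine receptor. Compounds reaching this step are hits from calcium-flux antagonism testing at EC80 dopamine in inducible Hek293 Trex D2 cells.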

Measured: Potency

NCCCCN=C(N)N
inactive: all assays above

N[C@H]1CONC1=O
inactive: [1] | [2] | [3] | [5]

O=C(O)C1=CC(=C(c2ccc(O)c(C(=O)O)c2)c2ccc(O)c(C(=O)O)c2)C=CC1=O
not listed: [4]
inactive: all other assays above
